In PubChem BioAssay AID1159580 (chemical genetic matrix, 2015):
About 2,000 (36%) of roughly 5,500 compounds were called active. Roughly 18% stayed inconclusive and do not appear here. Rule as the data show it: active = normalized growth mostly below about 0.91 (no sharp cut-off); inconclusive = no clear call, values can overlap the other calls; inactive = mostly above about 0.92. This is one part of the list.

Assay: chemical genetic growth profiling, strain panel (AID 1159580);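 also: tested at 20 µM; growth read once vehicle control cultures reached saturation at 30 °C; 1 = growth at the plate median or of vehicle wells; lower values mean less growth of the strain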
Conditions: S. cerevisiae deletion strains, growth OD

Measured: normalized growth

COc1ccc(C(=O)/C=C/c2ccccc2)cc1
inactive: locus YJR066W, strain TOR1, active compounds read low 0.841 | locus YKL068W, active compounds read low 0.983 | locus YKL085W, strain MDH1 (second series), active compounds read low 0.974 | locus YKL085W, strain MDH1, active compounds read low 0.974 | locus YKL190W, strain CNB1, active compounds read low 1.01 | locus YKR026C, strain gcn3, active compounds read low 0.983 | locus YKR091W, strain srl3, active compounds read low 0.982 | locus YLL026W, active compounds read low 0.971 | locus YLL041C, strain sdh2, active compounds read low 0.999 | locus YLR039C, strain RIC1, active compounds read low 0.792 | locus YLR058C, strain SHM2, active compounds read low 0.899 | locus YLR102C, strain apc9, active compounds read low 0.964 | locus YLR258W, strain gsy2, active compounds read low 0.936 | locus YLR357W, strain rsc2, active compounds read low 0.957 | locus YLR370C, strain arc18, active compounds read low 0.978 | locus YLR384C, strain iki3, active compounds read low 0.969 | locus YML016C, strain PPZ1, active compounds read low 0.947 | locus YML120C, strain ndi1, active compounds read low 0.954 | locus YML124C, strain tub3, active compounds read low 0.958 | locus YMR129W, active compounds read low 0.985 | locus YMR231W, strain pep5, active compounds read low 1 | locus YMR307W, strain GAS1, active compounds read low 0.939 | locus YNL067W, strain RPL9B, active compounds read low 0.954 | locus YNL128W, strain TEP1, active compounds read low 0.922 | locus YNL183C, strain NPR1, active compounds read low 0.838 | locus YNL209W, strain ssb2, active compounds read low 0.968 | locus YNL250W, strain rad50, active compounds read low 0.958 | locus YNL271C, strain bni1, active compounds read low 0.92 | locus YNL322C, strain KRE1 (second series), active compounds read low 0.917 | locus YNR049C, strain mso1, active compounds read low 0.995 | locus YNR052C, strain pop2, active compounds read low 0.941 | locus YOL006C, strain TOP1, active compounds read low 0.664 | locus YOL012C, strain htz1 0.771 | locus YOR001W, strain rrp6, active compounds read low 0.905 | locus YOR061W, strain CKA2, active compounds read low 0.981 | locus YOR069W, strain VPS5, active compounds read low 0.958 | locus YOR070C, strain gyp1, active compounds read low 0.928 | locus YOR080W, strain dia2, active compounds read low 0.981 | locus YOR136W, strain idh2, active compounds read low 0.939 | locus YOR265W, strain rbl2, active compounds read low 0.994 | locus YOR316C, strain cot1, active compounds read low 0.966 | locus YPL240C, strain hsp82, active compounds read low 0.954 | locus YPR119W, strain clb2, active compounds read low 0.964 | locus YPR141C, strain kar3, active compounds read low 0.965
active: locus YJL187C, strain SWE1, active compounds read low 0.917 | locus YKL009W, strain mrt4, active compounds read low 0.834 | locus YKL160W, strain elf1, active compounds read low 0.878 | locus YKR001C, strain vps1, active compounds read low 0.783 | locus YLL001W, strain dnm1, active compounds read low 0.898 | locus YLR027C, strain aat2, active compounds read low 0.846 | locus YLR113W, strain HOG1, active compounds read low 0.628 | locus YLR221C, strain rsa3, active compounds read low 0.809 | locus YLR262C, strain YPT6 (second series), active compounds read low 0.855 | locus YLR268W, strain sec22, active compounds read low 0.818 | locus YLR320W, strain mms22, active compounds read low 0.525 | locus YLR330W, strain CHS5, active compounds read low 0.854 | locus YLR342W, strain FKS1, active compounds read low 0.839 | locus YLR371W, strain rom2, active compounds read low 0.796 | locus YLR418C, strain cdc73, active compounds read low 0.358 | locus YML032C, strain rad52, active compounds read low 0.746 | locus YMR058W, strain fet3, active compounds read low 0.803 | locus YMR078C, strain ctf18, active compounds read low 0.73 | locus YMR125W, strain sto1, active compounds read low 0.856 | locus YMR205C, strain PFK2, active compounds read low 0.707 | locus YMR223W, strain ubp8, active compounds read low 0.852 | locus YNL071W, strain lat1, active compounds read low 0.307 | locus YNL233W, strain BNI4, active compounds read low 0.777 | locus YNL248C, strain rpa49, active compounds read low 0.687 | locus YNL298W, strain CLA4, active compounds read low 0.858 | locus YNL307C, strain MCK1, active compounds read low 0.239 | locus YOL147C, strain pex11, active compounds read low 0.752 | locus YOR083W, strain WHI5, active compounds read low 0.86 | locus YOR106W, strain vam3, active compounds read low 0.823 | locus YOR144C, strain elg1, active compounds read low 0.897 | locus YOR184W, strain ser1, active compounds read low 0.43 | locus YOR231W, strain MKK1, active compounds read low 0.757 | locus YOR270C, strain vph1, active compounds read low 0.613 | locus YOR290C, strain snf2, active compounds read low 0.792 | locus YPL051W, strain arl3, active compounds read low 0.868 | locus YPL078C, strain atp4, active compounds read low 0.799 | locus YPL106C, strain sse1, active compounds read low 0.76 | locus YPL256C, strain CLN2, active compounds read low 0.74 | locus YPR163C, strain tif3, active compounds read low 0.432 | locus YPR167C, strain met16, active compounds read low 0.889 | strain wtn01, active compounds read low 0.811
